Structures can show the parent of a compound that is named as a salt. Values without a mark were called inactive.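 Rule for the calls: active = normalised median growth AUC below 0.1 of DMSO control; inactive = AUC 0.1 or higher.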
The compounds below were run on P. vulgatus RND KO (assay: growth AUC normalised to DMSO control (median) (fraction of control); higher = less growth inhibition, active = hit call of the paper). Conditions: 20 µM.
How it was run: (§1)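 Area under the growth curve, calculated by the trapezoidal rule up to entry into stationary phase, was normalised to vehicle wells on the same plate. Strains had been passaged twice overnight without oxygen and then grown in mGAM in 96-well plates from OD578 0.01, each with an approved-drug library compound at 20 μM in 1% DMSO. OD578 was read hourly over 24 h in an anaerobic incubator, and the median of three biological replicates is given.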
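Note: active when median AUC fell below 0.1.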

Row | SMILES | growth AUC normalised to DMSO control
1 | OC[C@H]1O[C@@H](n2cnc3cncnc32)[C@H](O)[C@@H]1O [Nebularine] | 0.991
2 | CCOc1ccc(NC(=O)CC(C)O)cc1 (centres undefined) [Bucetin] | 0.981
3 | CO[C@@H]1[C@@H](OC(N)=O)[C@@H](O)[C@H](Oc2ccc3c(O)c(NC(=O)c4ccc(O)c(CC=C(C)C)c4)c(=O)oc3c2C)OC1(C)C [Novobiocin sodium salt] | 0.0285 (active)
4 | O=C1C(=O)c2ccccc2C(O)=C1C1CCC(c2ccc(Cl)cc2)CC1 (centres undefined) [Atovaquone] | 1.02

Each compound was assayed on P. vulgatus WT in the same assay as above. Conditions: 20 µM.
How it was run: as §1

Row | SMILES | growth AUC normalised to DMSO control
5 | CC(=O)Oc1ccc(C(c2ccc(OC(C)=O)cc2)c2ccccn2)cc1 [Bisacodyl] | 1.04
6 | O=C(O)c1cc(/N=N/c2ccc(S(=O)(=O)Nc3ccccn3)cc2)ccc1O [Sulfasalazine] | 1.02
7 | COc1ccc2c(c1)c(CC(=O)O)c(C)n2C(=O)c1ccc(Cl)cc1 [Indomethacin] | 1.01
8 | CC(=O)Oc1c(C)cccc1C(=O)O [Cresopirine] | 0.986
9 | O=P(O)(O)C(O)(Cc1cccnc1)P(=O)(O)O [Risedronic acid monohydrate] | 0.999
10 | COc1ccc(C(=O)CC(=O)c2ccc(C(C)(C)C)cc2)cc1 [Avobenzone] | 0.911
11 | C[C@]12CC[C@@H]3c4ccc(O)cc4CC[C@H]3[C@@H]1C[C@@H](O)[C@@H]2O [Estriol] | 0.978
12 | CC1=C(C)C(=O)C(C(CCCCCC(=O)O)c2ccccc2)=C(C)C1=O (centres undefined) [Seratrodast] | 0.967
13 | CC(=O)[C@H]1CC[C@H]2[C@@H]3CCC4=CC(=O)CC[C@]4(C)[C@H]3CC[C@]12C [Progesterone] | 0.612
14 | OCCN1CCN(CC/C=C2/c3ccccc3Sc3ccc(C(F)(F)F)cc32)CC1 [Flupentixol dihydrochloride cis-(Z)] | 0.997
15 | O=C(O)c1cccnc1 [Niacin] | 1.09
16 | Cc1cn([C@H]2C[C@H](N=[N+]=[N-])[C@@H](CO)O2)c(=O)[nH]c1=O [Zidovudine] | 0.986
17 | C[C@H]1[C@H](OC(=O)CCC(=O)O)O[C@@H]2O[C@@]3(C)CC[C@H]4[C@H](C)CC[C@@H]1[C@@]24OO3 [Artesunate] | 1
18 | CN1CC(O)c2cc(N=NC(N)=O)c(O)cc21 (centres undefined) [Carbazochrome] | 1.01
19 | CN[C@@H]1[C@@H](O[C@H]2O[C@H](CO)[C@@H](N)[C@H](O)[C@H]2O)OC2C[C@@H](N)[C@@H](O[C@H]3[C@H](O)[C@@H](O)[C@H](N)C[C@@H]3N)OC2[C@@H]1O (some centres undefined) [Apramycin] | 0.998
20 | O=C1[C@H](CC[C@H](O)c2ccc(F)cc2)[C@@H](c2ccc(O)cc2)N1c1ccc(F)cc1 [Ezetimibe] | 0.918
21 | C=C(CC)C(=O)c1ccc(OCC(=O)O)c(Cl)c1Cl [Ethacrynic acid] | 1.01
22 | O=C(C1CCCCC1)N1CC(=O)N2CCc3ccccc3C2C1 (centres undefined) [Praziquantel] | 1.03
23 | CC#CCn1c(N2CCC[C@@H](N)C2)nc2c1c(=O)n(Cc1nc(C)c3ccccc3n1)c(=O)n2C [Linagliptin] | 1.02
24 | Nc1c(CC(=O)O)cccc1C(=O)c1ccc(Br)cc1 [Bromfenac] | 1.04

Row | SMILES | growth AUC normalised to DMSO control
25 | Cn1c(=O)c2nc[nH]c2n(C)c1=O [Theophylline monohydrate] | 1.01
26 | Cc1cc2nc3c(=O)[nH]c(=O)nc-3n(C[C@H](O)[C@H](O)[C@H](O)CO)c2cc1C [Riboflavine] | 1.07
27 | COC1=CC(=O)C[C@@H](C)[C@]12Oc1c(Cl)c(OC)cc(OC)c1C2=O [Griseofulvin] | 0.976
28 | C[C@H]1[C@H](NC(=O)/C(=N\OC(C)(C)C(=O)O)c2csc(N)n2)C(=O)N1S(=O)(=O)O [Aztreonam] | 0.134
29 | CC(C)NC[C@H](O)COc1cccc2ccccc12 [(S)-(-)-Propranolol hydrochloride] | 1.06
30 | CCCCCCOc1ccccc1C(N)=O [Exalamide] | 1.04
31 | CN/C(=N\CCSCc1nc[nH]c1C)NC#N [Cimetidine] | 1.02
32 | Cc1ncc([N+](=O)[O-])n1CCO [Metronidazole] | 0.0126 (active)
33 | N=C(N)c1ccc(OCCCCCOc2ccc(C(=N)N)cc2)cc1 [Pentamidine isethionate] | 0.749
34 | Cc1cc(/C=C/c2ccc3cc(N(C)C)ccc3[n+]2C)c(C)n1-c1ccccc1 [Pyrvinium pamoate] | 1.08
35 | COc1cc(NS(=O)(=O)c2ccc(N)cc2)ncn1 [Sulfamonomethoxine] | 0.976
36 | COc1cc([C@@H]2c3cc4c(cc3[C@@H](O[C@@H]3O[C@@H]5CO[C@@H](C)O[C@H]5[C@H](O)[C@H]3O)[C@H]3COC(=O)[C@H]23)OCO4)cc(OC)c1O [Etoposide] | 1.09
37 | Cc1ncc(C[n+]2csc(CCO)c2C)c(N)n1 [Thiamine hydrochloride] | 0.981
38 | O=c1[nH]cnc2c1ncn2[C@H]1CC[C@@H](CO)O1 [Didanosine] | 0.973
39 | CN1CCC[C@@H]1Cc1c[nH]c2ccc(CCS(=O)(=O)c3ccccc3)cc12 [Eletriptan] | 1.05
40 | Cc1ccc(/C(=C\CN2CCCC2)c2ccccn2)cc1 [Triprolidine hydrochloride] | 0.99
41 | OC[C@H]1O[C@@H](n2cnc3cncnc32)[C@H](O)[C@@H]1O [Nebularine] | 0.997
42 | CCOc1ccc(NC(=O)CC(C)O)cc1 (centres undefined) [Bucetin] | 0.981
43 | CO[C@@H]1[C@@H](OC(N)=O)[C@@H](O)[C@H](Oc2ccc3c(O)c(NC(=O)c4ccc(O)c(CC=C(C)C)c4)c(=O)oc3c2C)OC1(C)C [Novobiocin sodium salt] | 0.021 (active)
44 | O=C1C(=O)c2ccccc2C(O)=C1C1CCC(c2ccc(Cl)cc2)CC1 (centres undefined) [Atovaquone] | 1.02
